The source of these data is PubChem BioAssay (Tox21).

A short description of assay [1]: Nuclear factor erythroid 2-related factor 2/antioxidant responsive element (Nrf2/ARE) small molecule agonists: qHTS cell viability counter screen in human keratinocytes (AID 1919968; active = well fitted curve in the direction sought with a large enough effect in the repeat runs; an effect the other way counts as inactive or inconclusive; note: nearly all actives have a fitted effect of over 55% in size; note: potency is the fitted concentration of half-maximal effect). Put shortly:
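Viability counter-screen: KeratinoSens reporter cells, DMSO-delivered compounds, 23 h at 37 C, CellTiter-Fluor fluorescence.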

A short description of assay [2]: Nuclear factor erythroid 2-related factor 2/antioxidant responsive element (Nrf2/ARE) small molecule agonists: luciferase reporter gene qHTS assay in human keratinocytes (AID 1919969). Note: nearly all actives have a fitted effect of over 35% in size. Note: potency is the fitted concentration of half-maximal effect.
Assay [3] addresses Gonadotropin-releasing hormone receptor (Homo sapiens) (UniProt P30968). Briefly: Human gonadotropin-releasing hormone receptor (GnRHR) small molecule agonists, calcium flux assay in GnRHR-HEK293 cells (AID 1920063). Note: nearly all actives have a fitted effect of over 35% in size. The essentials: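 Tox21-format agonist screen using human GnRHR-expressing HEK293 cells and a fluorescent calcium dye; kinetic 3-min fluorescence reading after compound addition, 15-point concentration series run in triplicate.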

Assay [4] addresses KiSS-1 receptor (Homo sapiens) (UniProt Q969F8). The experiment in a line: Human kisspeptin (KISS1R) small molecule agonists, calcium flux assay in KISS1R-HEK293 cells (AID 1920064; active = well fitted curve in the direction sought with a large enough effect in the repeat runs; an effect the other way counts as inactive or inconclusive). Put shortly: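 Intracellular calcium mobilization in KISS1R-HEK293 cells was recorded by fluorescence (Ex/Em 480/540) for 3 min following compound addition to cells pre-loaded 1 h with calcium dye.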

Assay [5] in a line: p53 small molecule agonists, cell-based qHTS assay with human liver microsomes (AID 1963577). Put shortly:
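Compounds act here after metabolic activation: human liver microsomes and NADPH, both at 0.5 mg/mL final, were co-added to p53RE-bla cells. Incubation ran 16 h at 37 C, followed by LiveBLAzer detection.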

A short description of assay [6]: p53 small molecule agonists, cell-based qHTS assay with rat liver microsomes (AID 1963578). The essentials:
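Read-out is beta-lactamase reporter fluorescence (LiveBLAzer, 2 h, room temperature, dark) in p53RE-bla cells treated 16 h at 37 C with compound, rat liver microsomes and NADPH, both 0.5 mg/mL final.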

Assay [7] is described as follows: p53 small molecule agonists, cell-based qHTS assay with human liver microsomes: qHTS cell viability counter screen (AID 1963579). Note: nearly all actives have a fitted effect of over 45% in size. The essentials:
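Cells carrying the p53 response-element beta-lactamase reporter are treated for 16 h at 37 C with test compounds in the presence of human liver microsomes and NADPH (both 0.5 mg/mL final); ATP-based CellTiter-Glo luminescence then reports viability.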

The nature of assay [8]: p53 small molecule agonists, cell-based qHTS assay (AID 1963582; active = well fitted activation curve with a large enough effect in the signal ratio in the repeat runs, not every such curve was filed as active; the % refers to the signal ratio). The essentials: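 Agonist activity was scored from beta-lactamase FRET fluorescence in p53RE-bla cells treated 16 h at 37 C with compounds in DMSO, substrate incubation being 2 h at room temperature.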
Assay [9] can be described thus: cAMP Responsive Elements (CRE) small molecule agonists, cell-based qHTS assay (AID 1963590). The essentials:
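FRET-based beta-lactamase readout (LiveBLAzer B/G, 2 h RT) quantified CRE activation in HEK 293T CRE-bla cells after 3 h treatment with DMSO-dissolved compounds.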

Assay [10] is described as follows: cAMP Responsive Elements (CRE) small molecule antagonists, cell-based qHTS assay (AID 1963591; active = well fitted inhibition curve with a large enough effect in the signal ratio in the repeat runs, not every such curve was filed as active; the % refers to the signal ratio). The essentials:
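qHTS in CRE-bla HEK 293T cells: compound in DMSO, then 0.25 uM NKH477 (final), 3 h at 37 °C/5% CO2; beta-lactamase FRET read-out after 2 h substrate incubation.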

The target in assay [11] is D(2) dopamine receptor (Homo sapiens) (UniProt P14416). Briefly: Dopamine D2 receptor (DRD2) small molecule agonists, cell-based qHTS assay (AID 1963594). Note: nearly all actives have a fitted effect of over 35% in size. The essentials: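 HEK293 cells stably expressing DRD2 were cultured 24 h at 37 C, then given Ro20-1724 (0.1 mM final) and compounds for 10 min at room temperature. NKH477 (200nM) was then added for 30 min. cAMP was read by HTRF.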

Assay [12] shares this target. The experiment in a line: Dopamine D2 receptor (DRD2) small molecule antagonists, cell-based qHTS assay (AID 1963595; active = well fitted inhibition curve with a large enough effect in the signal ratio in the repeat runs, with a control signal flat; the % refers to the signal ratio; note: potency is the fitted concentration of half-maximal effect). Put shortly:
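Stable D2 receptor HEK293 line, 24 h after seeding. Compound preincubated 10 min, then quinpirole (12 nM) with forskolin analogue NKH477 (200 nM), 30 min, room temperature. Detection by time-resolved FRET of cAMP.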

Assay [13] can be described thus: p53 small molecule agonists, cell-based qHTS assay: qHTS cell viability counter screen (AID 1963581). Note: nearly all actives have a fitted effect of over 45% in size. Put shortly: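 Compounds are pinned onto HCT-116 p53RE-bla cells and left 16 h at 37 C. Following the reporter FRET read, ATP is quantified by CellTiter-Glo luminescence after 30 min at room temperature.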
Assay [14] has as its target 5-hydroxytryptamine receptor 2A (Homo sapiens) (UniProt P28223). The experiment in a line: 5-hydroxytryptamine receptor 2A (HTR2A) small molecule agonists, cell-based qHTS assay (AID 1963587). Note: nearly all actives have a fitted effect of over 30% in size. The essentials: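 HTR2A-CHO cells, plated 18 h at 37 C/5% CO2, dye-loaded 1 h at 37 C; compounds in DMSO added by pin tool (agonist mode). Intracellular calcium flux read as kinetic fluorescence on FDSS over 2 min at 1 s intervals.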

In assay [15] the target is Muscarinic acetylcholine receptor M1 (Homo sapiens) (UniProt P11229). Briefly: Cholinergic receptor muscarinic 1 (CHRM1) small molecule antagonists, cell-based qHTS assay (AID 1963588). Note: nearly all actives have a fitted effect of over 40% in size. The essentials:
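CHRM1-CHO calcium-flux assay, antagonist mode. Cells were seeded 18 h, dye-loaded 1 h at 37 C and given compound for 5 min at RT, then acetylcholine was added at 50nM. FDSS fluorescence was read 3 min; 15 concentrations, three runs.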

Assay [16] shares this target. Briefly: Cholinergic receptor muscarinic 1 (CHRM1) small molecule agonists, cell-based qHTS assay (AID 1963589). Note: nearly all actives have a fitted effect of over 35% in size. The essentials:
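Stable CHRM1-CHO cells (human receptor) were incubated 18 h, dye-loaded for 1 h at 37 C and exposed to test compounds for agonist activity, with calcium-dependent fluorescence followed kinetically.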

For assay [17], the target named is Beta-2 adrenergic receptor (Homo sapiens) (UniProt P07550). The experiment in a line: Adrenergic beta2 receptor (ADRB2) small molecule agonists, cell-based qHTS assay (AID 1963593).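 Note: CHO cells stably overexpressing human ADRB2.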 The essentials: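 CHO cells stably over-expressing ADRB2 were plated overnight at 37C, then dosed with compounds plus a stimulation mix containing 100uM IBMX and 25uM Ro-20-1724 for 0.5hr at room temperature. cAMP was measured by HTRF competition, 1hr.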

Assay [18] can be described thus: p53 small molecule agonists, cell-based qHTS assay with rat liver microsomes: qHTS cell viability counter screen (AID 1963580). Note: nearly all actives have a fitted effect of over 45% in size. The essentials:
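In HCT-116 cells carrying a p53 response element-bla reporter, compounds were metabolically activated in situ by rat liver microsomes with NADPH over 16 h. Cell ATP content then served as the cytotoxicity measure.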

For assay [19], the target named is 5-hydroxytryptamine receptor 2A (Homo sapiens) (UniProt P28223). The experiment in a line: 5-hydroxytryptamine receptor 2A (HTR2A) small molecule antagonists, cell-based qHTS assay (AID 1963586). Note: nearly all actives have a fitted effect of over 45% in size. The essentials:
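Antagonist-mode intracellular calcium assay: DOI (4 nM) added after 5 min compound pre-incubation at room temperature to dye-loaded HTR2A-CHO cells. Fluorescence followed for 3 min, sampled every second.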

Assay [20] concerns the target Beta-2 adrenergic receptor (Homo sapiens) (UniProt P07550). The experiment in a line: Adrenergic beta2 receptor (ADRB2) small molecule antagonists, cell-based qHTS assay (AID 1963592). Note: series mostly up to about 92 µM; nearly all actives have a fitted effect of over 50% in size. The essentials:
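Cells (CHO, stable ADRB2 overexpression) incubated 18-20hr at 37C; compounds added from DMSO; agonist mix (1nM isoproterenol, 100uM IBMX, 25uM Ro-20-1724) added; 0.5hr RT; d2-cAMP and anti-cAMP-cryptate added; 1hr RT; 665/615 nm read.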

Unmarked numbers belong to inactive results. Inconclusive results are not listed. Activity calls are given as the source filed them. Unless noted, calls come from the whole dose curve.

D(2) dopamine receptor (Homo sapiens), sequence (P14416 whole entry, looked up): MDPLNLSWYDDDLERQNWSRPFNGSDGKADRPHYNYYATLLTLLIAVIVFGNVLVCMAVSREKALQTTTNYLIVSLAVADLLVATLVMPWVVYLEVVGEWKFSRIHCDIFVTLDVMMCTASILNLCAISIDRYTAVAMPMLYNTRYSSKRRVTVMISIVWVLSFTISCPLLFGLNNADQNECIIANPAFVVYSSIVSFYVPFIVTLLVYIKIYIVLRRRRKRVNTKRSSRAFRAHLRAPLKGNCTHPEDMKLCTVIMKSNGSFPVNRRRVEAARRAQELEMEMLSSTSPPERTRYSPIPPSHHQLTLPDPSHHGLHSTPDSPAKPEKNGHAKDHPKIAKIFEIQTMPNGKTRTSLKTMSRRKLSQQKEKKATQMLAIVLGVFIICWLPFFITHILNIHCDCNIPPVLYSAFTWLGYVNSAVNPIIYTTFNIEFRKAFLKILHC
KiSS-1 receptor (Homo sapiens), sequence (Q969F8 whole entry, looked up): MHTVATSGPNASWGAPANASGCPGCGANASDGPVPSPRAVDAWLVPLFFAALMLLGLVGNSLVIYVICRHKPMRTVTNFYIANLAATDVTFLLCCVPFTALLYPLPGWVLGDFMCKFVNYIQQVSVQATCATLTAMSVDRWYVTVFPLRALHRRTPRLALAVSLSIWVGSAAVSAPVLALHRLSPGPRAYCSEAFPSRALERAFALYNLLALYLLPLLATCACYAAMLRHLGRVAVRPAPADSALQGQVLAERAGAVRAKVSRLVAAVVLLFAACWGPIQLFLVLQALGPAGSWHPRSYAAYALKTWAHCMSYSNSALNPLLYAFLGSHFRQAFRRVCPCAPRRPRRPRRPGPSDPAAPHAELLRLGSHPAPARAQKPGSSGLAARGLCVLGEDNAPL
Gonadotropin-releasing hormone receptor (Homo sapiens), sequence (P30968 whole entry, looked up): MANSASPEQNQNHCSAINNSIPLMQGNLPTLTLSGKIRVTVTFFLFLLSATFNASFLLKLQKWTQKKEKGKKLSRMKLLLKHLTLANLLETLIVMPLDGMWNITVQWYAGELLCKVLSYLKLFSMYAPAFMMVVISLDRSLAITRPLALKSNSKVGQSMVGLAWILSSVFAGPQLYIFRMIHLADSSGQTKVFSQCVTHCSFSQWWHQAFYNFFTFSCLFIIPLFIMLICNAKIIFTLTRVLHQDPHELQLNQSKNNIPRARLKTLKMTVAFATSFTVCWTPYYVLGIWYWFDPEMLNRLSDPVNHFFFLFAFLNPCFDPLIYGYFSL
Beta-2 adrenergic receptor (Homo sapiens), sequence (P07550 whole entry, looked up): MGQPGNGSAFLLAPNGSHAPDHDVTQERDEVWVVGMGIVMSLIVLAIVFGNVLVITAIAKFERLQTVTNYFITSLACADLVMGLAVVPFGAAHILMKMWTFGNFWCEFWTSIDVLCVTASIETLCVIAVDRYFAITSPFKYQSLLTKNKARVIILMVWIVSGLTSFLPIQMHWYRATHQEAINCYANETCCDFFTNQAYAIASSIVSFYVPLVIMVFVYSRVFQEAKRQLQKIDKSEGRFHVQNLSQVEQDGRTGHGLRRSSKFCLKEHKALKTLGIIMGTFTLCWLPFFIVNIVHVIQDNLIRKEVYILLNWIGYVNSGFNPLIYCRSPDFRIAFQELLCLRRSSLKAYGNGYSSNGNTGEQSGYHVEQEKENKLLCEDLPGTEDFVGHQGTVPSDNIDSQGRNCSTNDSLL
Muscarinic acetylcholine receptor M1 (Homo sapiens), sequence (P11229 whole entry, looked up): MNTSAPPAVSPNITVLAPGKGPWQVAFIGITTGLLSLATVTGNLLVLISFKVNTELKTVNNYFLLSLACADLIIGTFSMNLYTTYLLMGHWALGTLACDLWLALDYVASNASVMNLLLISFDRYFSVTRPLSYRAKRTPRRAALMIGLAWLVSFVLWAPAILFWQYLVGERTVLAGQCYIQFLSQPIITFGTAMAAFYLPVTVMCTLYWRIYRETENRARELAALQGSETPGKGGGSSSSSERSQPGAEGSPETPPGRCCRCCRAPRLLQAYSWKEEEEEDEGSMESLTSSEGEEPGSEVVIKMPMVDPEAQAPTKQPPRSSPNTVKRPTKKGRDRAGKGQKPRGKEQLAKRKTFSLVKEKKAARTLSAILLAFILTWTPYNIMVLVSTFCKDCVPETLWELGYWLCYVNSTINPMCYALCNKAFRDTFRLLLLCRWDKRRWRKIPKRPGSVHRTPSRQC
5-hydroxytryptamine receptor 2A (Homo sapiens), sequence (P28223 whole entry, looked up): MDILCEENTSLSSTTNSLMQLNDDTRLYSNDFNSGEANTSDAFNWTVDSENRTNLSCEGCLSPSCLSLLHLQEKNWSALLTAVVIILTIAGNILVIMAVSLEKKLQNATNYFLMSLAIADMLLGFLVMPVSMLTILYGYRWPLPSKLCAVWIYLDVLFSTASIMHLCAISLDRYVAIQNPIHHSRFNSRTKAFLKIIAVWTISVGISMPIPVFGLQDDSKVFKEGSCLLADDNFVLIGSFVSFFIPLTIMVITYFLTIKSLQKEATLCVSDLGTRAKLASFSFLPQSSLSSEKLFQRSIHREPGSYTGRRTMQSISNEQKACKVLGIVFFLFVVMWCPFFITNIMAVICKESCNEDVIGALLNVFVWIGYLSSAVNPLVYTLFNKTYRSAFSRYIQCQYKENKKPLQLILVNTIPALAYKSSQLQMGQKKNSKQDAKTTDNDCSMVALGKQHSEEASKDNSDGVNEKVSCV

As for `CN1CCC(=C2c3ccccc3C=Cc3ccccc32)CC1`, the Potency result in assay [1], in assay [2], in assay [3], in [5], in assay [6] and in [7] was “inactive” throughout. For the same molecule, the Potency entry in assay [8], in assay [9], in assay [10] and in [11] was “inactive” in each case. In assay [4], the outcome was inactive. In addition, the Potency in assay [12] was 13.3 µM (active).
`CCCCCCCCCCCCCCCCCCO`: the Potency result in assay [1], in assay [2], in assay [3], in assay [5], in assay [6] and in assay [7] was “inactive” throughout. The Potency entry in assay [13], in assay [8], in [14], in [15], in assay [16] and in [9] was “inactive” in each case. In addition, the Potency result in assay [10], in assay [17], in assay [11] and in assay [12] was “inactive” each time. The outcome in [4] was inactive.
Regarding `CO[C@H]1C=CO[C@@]2(C)Oc3c(C)c(O)c4c(O)c(cc(O)c4c3C2=O)NC(=O)/C(C)=C\C=C/[C@H](C)[C@H](O)[C@@H](C)[C@@H](O)[C@@H](C)[C@H](OC(C)=O)[C@@H]1C`, the Potency in assay [1] was 54.9 µM (active); in [2], 27.5 µM (active). The Potency entry in [3], in assay [5], in [6], in [7], in assay [18] and in assay [19] was “inactive” throughout. Moreover, the Potency result in [14], in [16], in [10] and in [11] was “inactive” each time. Also, in [4], the outcome was inactive.
On to `CCOC(=O)C1=NOC(c2ccccc2)(c2ccccc2)C1`, for which the Potency entry in assay [1], in [2], in assay [3], in assay [5], in [6] and in [18] was “inactive” each time. Further, the Potency entry in assay [13], in [8], in assay [19], in assay [14], in assay [16] and in assay [9] was “inactive” throughout. The Potency entry in assay [20], in assay [17], in [11] and in [12] was “inactive” throughout. Also, the result in [4] was inactive.
On to `OCCC(O)CO` (stereo not drawn), for which the Potency result in [1], in assay [2], in assay [3], in [5], in assay [6] and in assay [18] was “inactive” throughout. The Potency result in [13], in assay [8], in assay [19], in assay [14], in assay [15] and in assay [16] was “inactive” in each case. The Potency result in assay [9], in [10], in assay [20], in assay [11] and in assay [12] was “inactive” throughout. Further, in [4], the result was inactive.
Consider `OCC(CO)n1cnc(-c2ccc(F)cc2)c1-c1ccnc(Oc2ccccc2)n1`, for which the Potency entry in assay [1], in assay [2], in [3], in assay [5], in assay [6] and in [7] was “inactive” each time. The Potency result in assay [18], in [8], in assay [19], in assay [14], in assay [15] and in [16] was “inactive” each time. For the same molecule, the Potency result in assay [20], in [17] and in assay [11] was “inactive” each time. In addition, the result in assay [4] was inactive.
As for `COc1cc2c(N3CCN(C(=O)Nc4ccc(OC(C)C)cc4)CC3)ncnc2cc1OCCCN1CCCCC1`, in assay [1], the Potency was 23.7 µM (active). In addition, the Potency entry in assay [2], in assay [3], in [5], in [6], in assay [18] and in assay [13] was “inactive” each time. In addition, the Potency entry in [8], in assay [19], in assay [14], in assay [15], in [16] and in assay [10] was “inactive” throughout. In assay [20], the Potency result was “inactive”. In [4], the outcome was inactive.
